Results from the supplement of paper PMC6953052.
Whole data set: some 1,700 compounds, median “fraction of GFP-LC3-positive cells (≥5 vesicles/cell)” near 0.058, cut for the highest 2% near 0.59. The entries come from a sample that favours the highest values as a whole.

system: CbCln3 +/+ GFP-LC3 cerebellar neuronal cells; assay: fraction of GFP-LC3-positive cells (≥5 vesicles/cell); higher = more autophagosome accumulation
Summary of the method: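 Compound (~50 nL in DMSO) was pin-transferred in duplicate onto wild-type or mutant CbCln3 cerebellar cells stably expressing GFP-LC3, seeded at 2 × 10^3/well in 384-well plates, for 24 h at 33 °C. After fixation in 3.2% PFA, three fields per well were imaged at 10×. The value reported is the duplicate average of the fraction of cells meeting a vesicle-count threshold, with CellProfiler counting GFP-LC3 vesicles per cell and out-of-focus images excluded. Cells met the threshold at 5 or more vesicles.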

| Structure (SMILES) | fraction of GFP-LC3-positive cells |
| --- | --- |
| CC(C)(C)c1cc(C=C(C#N)C#N)cc(C(C)(C)C)c1O | 0.357 |
| CC(C)(C)c1cc(C=C(C#N)C#N)cc(C(C)(C)C)c1O [tyrphostin 9] | 0.67 |
| N#CC(C#N)=Cc1ccc(O)c(O)c1 | 0.094 |
| N#CC(C#N)=Cc1cc(O)c(O)c(O)c1 | 0.0475 |
| CCN(CC)C(=O)N[C@H]1C[C@@H]2c3cccc4[nH]cc(c34)C[C@H]2N(C)C1.O=C(O)/C=C\C(=O)O [S(-)-terguride hydrogen maleate] | 0.0461 |
| CC(C)[C@]12O[C@H]1[C@@H]1O[C@]13[C@]1(O[C@H]1C[C@H]1C4=C(CC[C@@]13C)C(=O)OC4)[C@@H]2O [Triptolide] | 0.268 |
| Cl.NCCc1c[nH]c2ccc(O)cc12 [Serotonin hydrochloride] | 0.0685 |
| C#CCN(C)[C@H](C)Cc1ccccc1.Cl [Selegiline hydrochloride] | 0.0621 |
| C[N+]1(C)CCCC(OC(=O)C(O)(c2ccccc2)c2ccccc2)C1.[Br-] (stereo not given) [Mepenzolate bromide] | 0.0681 |
| COC1=C[C@@H]2C3=C([C@@H]2C1=O)[C@@H](NC(C)=O)CCc1cc(OC)c(OC)c(OC)c13 [Lumicolchicine gamma] | 0.0307 |
| COc1cc2c(c(OC)c1OC)-c1ccc(O)c(=O)cc1[C@@H](N)CC2 [Trimethylcolchicinic acid] | 0.0619 |
| COc1cc2c(c(OC)c1OC)-c1ccc(OC)c(=O)cc1[C@@H](NC(C)=O)CC2 [Colchicine] | 0.778 |
| CC(C)(O)[C@H]1O[C@H]2CC[C@@]3(C)[C@@](O)(CC[C@H]4Cc5c([nH]c6ccccc56)[C@@]43C)C2=CC1=O | 0.0216 |
| C/C=C(/C)C(=O)O[C@H]1C(C)=C2[C@H]([C@@H]1OC(=O)CCCCCCC)[C@@](C)(OC(C)=O)C[C@H](OC(=O)CCC)[C@@]1(O)[C@H]2OC(=O)[C@@]1(C)O | 0.665 |
| Cl.O[C@@H]1CCCC[C@H]1N1CCC(c2ccccc2)CC1 [L(-)-vesamicol hydrochloride] | 0.076 |
| CC(C)N(CCC(C(N)=O)(c1ccccc1)c1ccccn1)C(C)C (stereo not given) [Disopyramide] | 0.0661 |
| COc1cc2c(cc1O)[C@@H]1Cc3ccc(OC)c(O)c3CN1CC2 [Scoulerine] | 0.588 |
| O.O.O.O=C1OC2(c3cc(Br)c([O-])cc3Oc3c2cc(Br)c([O-])[c]3[Hg][OH])c2ccccc21.[Na+].[Na+] (stereo not given) [Merbromin] | 0.957 |
| CCCCC/C=C\C/C=C\C/C=C\C/C=C\CCCC(=O)NCc1ccc(O)c(OC)c1 [Arvanil] | 0.144 |
| CC[C@@]1(O)C(=O)OCc2c1cc1n(c2=O)Cc2cc3ccccc3nc2-1 [Camptothecine (S,+)] | 0.321 |
